Inconclusive results are not listed. Active and inactive are the calls of the source. The calls were made as follows: active = hit-call score of the fitted dose curve at least 0.9, where 1 is the maximum; inconclusive = response in the unintended direction; inactive = score below 0.9.

Cellular tumor antigen p53 (Homo sapiens), sequence (P04637 whole entry, looked up): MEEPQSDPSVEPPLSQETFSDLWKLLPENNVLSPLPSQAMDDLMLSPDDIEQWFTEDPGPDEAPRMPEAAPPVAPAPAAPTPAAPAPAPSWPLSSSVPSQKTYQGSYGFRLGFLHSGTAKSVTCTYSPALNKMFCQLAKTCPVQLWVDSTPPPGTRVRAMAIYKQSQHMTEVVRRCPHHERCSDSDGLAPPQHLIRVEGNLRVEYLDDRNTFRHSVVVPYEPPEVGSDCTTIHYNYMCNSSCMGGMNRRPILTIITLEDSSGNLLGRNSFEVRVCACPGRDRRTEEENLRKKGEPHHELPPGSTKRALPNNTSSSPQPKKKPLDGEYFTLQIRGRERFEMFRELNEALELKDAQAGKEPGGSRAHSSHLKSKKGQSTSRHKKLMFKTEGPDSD

The target of the first assay is Cellular tumor antigen p53 (Homo sapiens) (UniProt P04637). Nature of the assay: TOX21_p53_BLA_p5_ratio: Tox21 HCT-116 p53 Agonism Beta-lactamase Assay, Ratio, Phase 5 (AID 2283599). The procedure, abridged:
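HCT-116 p53-bla cells (4000/well) plated 5 h, dosed with compound (217-fold DMSO dilution) for 16 h at 37 C; CCF4-AM substrate 2 h at room temperature. Activity is the 460/530 nm emission ratio (405 nm excitation), fitted in gain-of-signal direction versus DMSO.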
For `c1ccc2c(CCC3CCNCC3)c[nH]c2c1`, the result was inactive. Still for that read-out and setting: for `Nc1ccc(S(=O)(=O)NC(=O)c2ccccc2)cc1` the value was “inactive”; for `Nc1ccccc1S(=O)(=O)O`, “inactive”; for `C[C@@H](O)C(=O)O`, “inactive”.

Take `O=C1CCCc2ccccc21`: the outcome was inactive. The same measure, in the same setting: with `CCO/C([O-])=N/c1c[n+](N2CCOCC2)no1` the entry was “inactive”.

As for `c1cnc2cc3c(cc2n1)[C@@H]1CNC[C@H]3C1`, the outcome was inactive.

Take `Cc1ccc(CO)cc1`: the outcome was inactive. Regarding `c1ccc2c(c1)Sc1ccccc1N2CCN1CCCC1`, the result was inactive. In the case of `CN[C@H]1CCc2cc(OC)c(OC)c(OC)c2-c2ccc(OC)c(=O)cc21`, the outcome was inactive.

Consider `CCCCC(=O)N(Cc1ccc(-c2ccccc2-c2nn[nH]n2)cc1)[C@@H](C(=O)O)C(C)C`, for which the outcome was inactive. On the same count and under the same terms, for `COc1cc(C(=O)NCCCCCC(=O)O)cc(OC)c1OC` the value was “inactive”; for `Cc1ccnc(NS(=O)(=O)c2ccc(N)cc2)n1`, “inactive”; for `CCCCCC[C@@H](O)C/C=C\CCCCCCCC(=O)OC`, “inactive”. The same measure, in the same setting: for `C[C@H]1NCc2cc(-c3ccc4c(=O)c(C(=O)O)cn(C5CC5)c4c3OC(F)F)ccc21` the value was “inactive”; for `O=S(=O)(O)CO`, “inactive”. On the same count and under the same terms, with `O=C(O)CNC(=O)c1ccc(CO)o1` the entry was “inactive”; with `O=C(NNCS(=O)(=O)O)c1ccncc1`, “inactive”; with `CCC1NC(=O)c2cc(S(N)(=O)=O)c(Cl)cc2N1` (centres undefined), “inactive”. Consider `Cc1ccc2cccnc2c1`, for which the outcome was inactive. Same read-out and setting: with `CO[C@@]1(NC(=O)CSC[C@@H](N)C(=O)O)C(=O)N2C(C(=O)O)=C(CSc3nnnn3C)CS[C@@H]21` the entry was “inactive”.

Test system in the next assay: not listed separately
In words: TOX21_p53_BLA_p5_viability: Viability Assessment in the Tox21 HCT-116 p53 Agonism Beta-lactamase Assay, Phase 5 (AID 2283600). The procedure, abridged: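 4000 cells/well; 5 h pre-incubation; DMSO compounds pin-transferred, 217-fold dilution; 16 h, 37C/5% CO2; CCF4-AM 2 h RT; CellTiter-Glo 30 min RT; luminescence.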
Take `c1ccc2c(CCC3CCNCC3)c[nH]c2c1`: the outcome was inactive. Same read-out and setting: for `Cn1nnnc1SCC1=C(C(=O)O)N2C(=O)[C@@H](NC(=O)[C@H](OC=O)c3ccccc3)[C@H]2SC1` the value was “inactive”; for `Cc1cc(N)no1`, “inactive”.

`O=C1CCCc2ccccc21`: the result was inactive. Take `CCO/C([O-])=N/c1c[n+](N2CCOCC2)no1`: the call was inactive. On the same count and under the same terms, for `Cc1ccc(CO)cc1` the value was “inactive”; for `CC(=O)[C@@]1(O)CC[C@H]2[C@@H]3C=C(Cl)C4=CC(=O)[C@@H]5C[C@@H]5[C@]4(C)[C@H]3CC[C@@]21C`, “inactive”; for `O=C(O)CCS`, “inactive”. As to `Cc1ccccc1N=Nc1ccc(N=Nc2c(O)ccc3ccccc23)c(C)c1`, the molecule was classed as inactive. Regarding `Cc1ccnc(NS(=O)(=O)c2ccc(N)cc2)n1`, the molecule was called inactive. The same measure, in the same setting: with `C=CCCCCCCCC` the entry was “inactive”; with `CC(=NCc1ccccc1)c1ccccc1O`, “inactive”. In the case of `CCCCCC[C@@H](O)C/C=C\CCCCCCCC(=O)OC`, the outcome was inactive. Consider `C[C@H]1NCc2cc(-c3ccc4c(=O)c(C(=O)O)cn(C5CC5)c4c3OC(F)F)ccc21`, for which the result was inactive.

As to `Cc1ccc(C(=O)Nc2ccc(S(=O)(=O)O)c3cc(S(=O)(=O)O)cc(S(=O)(=O)O)c23)cc1NC(=O)c1cccc(NC(=O)Nc2cccc(C(=O)Nc3cc(C(=O)Nc4ccc(S(=O)(=O)O)c5cc(S(=O)(=O)O)cc(S(=O)(=O)O)c45)ccc3C)c2)c1`, the outcome was inactive. Still for that read-out and setting: with `CC(C)NCC(O)COc1ccc(CCOCC2CC2)cc1` (centres undefined) the entry was “inactive”.

`CCOC(=O)/C=C/C(=O)OCC`: the molecule was classed as inactive. Same read-out and setting: for `Cc1ccc(C)c(N)c1` the value was “inactive”. Still for that read-out and setting: with `C#CC(O)CCCCC` (centres undefined) the entry was “inactive”; with `C=CC(C)(O)CC/C=C(/C)CCC=C(C)C` (centres undefined), “inactive”; with `CCN(CC)CCn1c(=O)c(Cc2ccc(OC)cc2)nc2ccccc21`, “inactive”. Still for that read-out and setting: with `CC(=O)OC(C)OC(C)=O` the entry was “inactive”. In the case of `Cc1ccc(C)cc1`, the molecule was called inactive.

Take `CCC1NC(=O)c2cc(S(N)(=O)=O)c(Cl)cc2N1` (centres undefined): the result was inactive. On the same count and under the same terms, with `CNCCC(Oc1ccccc1OC)c1ccccc1` (centres undefined) the entry was “inactive”; with `Cc1ccc2cccnc2c1`, “inactive”; with `CO[C@@]1(NC(=O)CSC[C@@H](N)C(=O)O)C(=O)N2C(C(=O)O)=C(CSc3nnnn3C)CS[C@@H]21`, “inactive”. On the same count and under the same terms, for `C=CC(C)(O)CCCC(C)CCCC(C)CCCC(C)C` (centres undefined) the value was “inactive”.

(Values after PubChem BioAssay (EPA / NIEHS).)
